The record followed here is PubChem BioAssay.

For assay [1], the system named is Plasmodium falciparum Sir2 (PF13_0152, Sir2A). Briefly: Plasmodium falciparum Sir2A binding compounds – biochemical, small-molecule microarray, 635 nm fluorescence, primary screen (AID 1098).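 Further: score merges spot fluorescence intensity with its signal-to-noise ratio.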 The settings on record: fluorescence 635 nm, higher = more signal.
The nature of assay [2]: probe aDKK1 binding to arrayed compounds – biochemical, biotinylated probe, 635/667 nm fluorescence, primary screen (AID 1099).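 Further: score merges 667nm spot fluorescence with signal to noise across triplicate slides.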 The settings on record: small-molecule microarray, higher = more signal.
The nature of assay [3]: probe aCHRDL2 binding to arrayed compounds – biochemical, biotinylated probe, 635/667 nm fluorescence, primary screen (AID 1100). The conditions noted are these: small-molecule microarray, higher = more signal.
Assay [4] in a line: change in splice reporter luminescence, either direction, cell-based, HEK293, spliceosome inhibition project, primary screen (AID 1101).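 Further: HEK293 cells carrying a splicing-competent luciferase reporter gene; test concentration not given here.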 The conditions noted are these: HEK293 splicing luciferase reporter, 24 h, higher = more signal, called active from +8 up or from −8 down. For orientation: A reporter such as luciferase makes a cellular process visible.
The target in assay [5] is Fibroblast growth factor 10 (Homo sapiens) (UniProt O15520). Put plainly: compounds binding fibroblast growth factor 10 – biochemical, small-molecule microarray, 635 nm fluorescence, primary screen (AID 1102). The settings on record: FGF10 binding, fluorescence 635 nm, higher = more signal.
The subject of assay [6] is glycogen synthase kinase-3 (GSK3A per assay name; protocol says GSK3B). Put plainly: compounds binding glycogen synthase kinase-3 – biochemical, small-molecule microarray, 635 nm fluorescence, GSK3A, primary screen (AID 1103). Further: the record names both GSK3A and GSK3B. The conditions noted are these: fluorescence 635 nm, higher = more signal.
Assay [7] addresses Epidermal growth factor receptor (Homo sapiens) (UniProt P00533). Put plainly: compounds binding epidermal growth factor receptor – biochemical, small-molecule microarray, 635 nm fluorescence, primary screen (AID 1104).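 Further: score merges 667 nm emission intensity with spot signal to noise over triplicate slides.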 The conditions noted are these: EGFR binding, higher = more signal.
Assay [8] deals with Follistatin-related protein 3 (Homo sapiens) (UniProt O95633). Put plainly: compounds binding follistatin-related protein 3 – biochemical, small-molecule microarray, 635 nm fluorescence, primary screen (AID 1105).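 Further: score merges emission near 667 nm and signal to noise per printed spot across three slides.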 The settings on record: FSTL3 binding, higher = more signal.
In assay [9] the target is Dickkopf-related protein 1 (Homo sapiens) (UniProt O94907). Briefly: small molecules binding DKK1 protein – biochemical, small-molecule microarray, 635 nm fluorescence scan, primary screen (AID 1106).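 Further: score merges emission near 667 nm with signal to noise over three replicate slides.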 The settings on record: higher = more signal.
For assay [10], the system named is Inhibin beta A chain (activin A). Briefly: small molecules binding activin A – biochemical, small-molecule microarray, 635 nm fluorescence scan, primary screen (AID 1107).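 Further: mouse activin A protein probed at 4.33 µg/mL on printed slides; score merges bound-protein fluorescence near 667 nm with spot signal-to-noise.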 The conditions noted are these: INHBA, higher = more signal.
The test system of assay [11] is Human papillomavirus type 1a protein E7 (residues 44-93). Briefly: small molecules binding HPV E7 44-93 – biochemical, small-molecule microarray, residues 44-93, 635 nm fluorescence, primary screen (AID 1108).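 Further: E7 fragment applied at 1 µg/mL in TBST for 1 h at 4 C; score combines spot fluorescence with its signal to noise ratio.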 The settings on record: fluorescence 635 nm, higher = more signal.
Assay [12] is described as follows: hepatitis C replication reporter changes, two-sided – Huh7 cells, luciferase reporter, HCV replication inhibitor project, primary screen (AID 1109).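 Further: huh7 hepatoma cells harbouring a luciferase neomycin HCV replicon reporter; luciferase luminescence as measure of HCV replicon replication; test concentration not given here.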 The settings on record: Huh7 HCV replicon luciferase reporter, 48 h; higher = more signal.
Assay [13] concerns the target Left-right determination factor 2 (Homo sapiens) (UniProt O00292). Briefly: small molecules binding LEFTY2 protein – biochemical, small-molecule microarray, 635 nm fluorescence scan, primary screen (AID 1110). The settings on record: higher = more signal.
Assay [14] deals with Calmodulin-1 (Homo sapiens) (UniProt P0DP23). Briefly: small molecules binding calmodulin-1 with EGTA – biochemical, small-molecule microarray, Cy5-labelled CALM1, profiling panel (AID 1111).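 Further: labelled calmodulin applied in Tris saline Tween buffer holding calcium plus EGTA and DTT.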 The conditions noted are these: Cy5-CALM1 binding fluorescence, higher = more signal.
The target is the same in assay [15]. Put plainly: small molecules binding Ca-loaded calmodulin-1 – biochemical, small-molecule microarray, Cy5-labelled CALM1, plus calcium, artefact control for SMM control-protein annotation, profiling panel (AID 1112).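 Further: score merges spot fluorescence with signal to noise from triplicate slides.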 The conditions noted are these: Cy5-CALM1 binding fluorescence, higher = more signal.
Assay [16] is described as follows: probe aWnt5a binding to arrayed compounds – biochemical, biotinylated probe, 635/667 nm fluorescence, primary screen (AID 1113).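 Further: score merges 667 nm fluorescence intensity with signal-to-noise per printed feature.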 The conditions noted are these: small-molecule microarray, higher = more signal.
Assay [17] is described as follows: probe aShh binding to arrayed compounds – biochemical, biotinylated probe, 635/667 nm fluorescence, primary screen (AID 1114).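 Further: probe is biotin-labelled aShh protein from a stem cell growth factor screen; measures binding of labelled protein to compounds printed on the slide; score merges feature fluorescence at 667 nm with signal-to-noise.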 The settings on record: small-molecule microarray, higher = more signal.
Assay [18] is described as follows: probe aNog binding to arrayed compounds – biochemical, biotinylated probe, 635/667 nm fluorescence, primary screen (AID 1115).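 Further: probe is biotinylated aNog protein used at 0.15 µg/mL for 1 h at 4 C; z-score combines 667 nm fluorescence of each spot with its signal to noise.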 The settings on record: small-molecule microarray, higher = more signal.
The target in assay [19] is Torsin-1A-interacting protein 1 (Homo sapiens) (UniProt Q5JTV8). Briefly: compound microarray binding of lysate hLAP1 – cell lysate, small-molecule microarray, COS7 lysate, 635/667 nm fluorescence, primary screen (AID 1116). The conditions noted are these: 635 nm fluorescence, higher = more signal.
Assay [20] deals with Alpha-bungarotoxin (Bungarus multicinctus) (UniProt P60615). Briefly: compounds binding labelled alpha-BTX control protein – biochemical, small-molecule microarray, Alexa647 label, 635/667 nm fluorescence, artefact control for SMM control protein annotation, profiling panel (AID 1117). The conditions noted are these: alpha-BTX-A647 binding fluorescence, higher = more signal.

SMILES strings stand for the structures. Calls of active or inactive are those of the source.

Sequence of Fibroblast growth factor 10 (Homo sapiens) (O15520 whole entry, looked up): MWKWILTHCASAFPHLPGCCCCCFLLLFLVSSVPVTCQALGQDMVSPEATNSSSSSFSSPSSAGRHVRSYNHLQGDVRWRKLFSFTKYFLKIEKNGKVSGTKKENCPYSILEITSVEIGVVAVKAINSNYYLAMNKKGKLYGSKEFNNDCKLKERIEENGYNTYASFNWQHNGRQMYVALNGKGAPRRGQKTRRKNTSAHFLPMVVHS
Sequence of Epidermal growth factor receptor (Homo sapiens) (P00533 whole entry, looked up): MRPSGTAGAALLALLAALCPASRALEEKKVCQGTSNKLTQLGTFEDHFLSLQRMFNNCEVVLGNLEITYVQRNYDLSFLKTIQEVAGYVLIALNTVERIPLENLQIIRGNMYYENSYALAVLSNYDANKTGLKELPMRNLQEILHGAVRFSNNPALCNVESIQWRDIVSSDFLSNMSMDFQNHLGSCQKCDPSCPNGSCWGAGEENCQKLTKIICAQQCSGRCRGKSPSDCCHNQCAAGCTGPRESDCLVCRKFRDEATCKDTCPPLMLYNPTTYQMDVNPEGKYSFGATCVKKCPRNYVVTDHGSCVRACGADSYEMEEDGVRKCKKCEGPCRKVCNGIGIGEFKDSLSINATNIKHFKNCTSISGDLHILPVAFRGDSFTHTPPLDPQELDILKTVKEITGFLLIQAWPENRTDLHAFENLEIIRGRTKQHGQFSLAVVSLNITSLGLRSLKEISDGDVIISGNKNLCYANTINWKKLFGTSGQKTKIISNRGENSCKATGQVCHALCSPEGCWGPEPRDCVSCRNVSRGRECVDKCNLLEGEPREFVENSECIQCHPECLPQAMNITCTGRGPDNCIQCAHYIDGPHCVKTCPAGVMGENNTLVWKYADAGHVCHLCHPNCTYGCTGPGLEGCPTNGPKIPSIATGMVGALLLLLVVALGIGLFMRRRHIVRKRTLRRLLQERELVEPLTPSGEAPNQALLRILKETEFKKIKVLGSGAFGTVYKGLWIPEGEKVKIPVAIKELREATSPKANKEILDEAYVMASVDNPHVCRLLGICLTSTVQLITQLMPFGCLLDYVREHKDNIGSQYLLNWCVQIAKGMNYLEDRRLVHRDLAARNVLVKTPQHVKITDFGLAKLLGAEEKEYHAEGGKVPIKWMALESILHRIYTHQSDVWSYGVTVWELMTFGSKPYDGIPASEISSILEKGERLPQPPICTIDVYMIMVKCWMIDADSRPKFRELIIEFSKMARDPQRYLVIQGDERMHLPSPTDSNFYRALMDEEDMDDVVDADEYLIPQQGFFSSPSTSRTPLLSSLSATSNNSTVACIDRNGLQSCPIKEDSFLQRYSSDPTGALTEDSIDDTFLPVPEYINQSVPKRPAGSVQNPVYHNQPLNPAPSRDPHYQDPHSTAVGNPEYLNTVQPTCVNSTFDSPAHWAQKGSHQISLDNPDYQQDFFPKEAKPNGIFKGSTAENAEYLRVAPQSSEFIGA
Sequence of Left-right determination factor 2 (Homo sapiens) (O00292 whole entry, looked up): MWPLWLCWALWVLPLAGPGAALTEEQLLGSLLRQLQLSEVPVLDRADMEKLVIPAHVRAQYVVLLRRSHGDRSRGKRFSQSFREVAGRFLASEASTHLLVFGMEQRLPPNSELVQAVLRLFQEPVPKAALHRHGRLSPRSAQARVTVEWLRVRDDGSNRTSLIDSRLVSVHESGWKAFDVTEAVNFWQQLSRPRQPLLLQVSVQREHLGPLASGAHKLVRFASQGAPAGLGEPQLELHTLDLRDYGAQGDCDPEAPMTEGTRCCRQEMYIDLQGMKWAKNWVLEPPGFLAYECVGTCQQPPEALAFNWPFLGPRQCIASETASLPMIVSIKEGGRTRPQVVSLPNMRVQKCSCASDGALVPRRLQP
Sequence of Torsin-1A-interacting protein 1 (Homo sapiens) (Q5JTV8 whole entry, looked up): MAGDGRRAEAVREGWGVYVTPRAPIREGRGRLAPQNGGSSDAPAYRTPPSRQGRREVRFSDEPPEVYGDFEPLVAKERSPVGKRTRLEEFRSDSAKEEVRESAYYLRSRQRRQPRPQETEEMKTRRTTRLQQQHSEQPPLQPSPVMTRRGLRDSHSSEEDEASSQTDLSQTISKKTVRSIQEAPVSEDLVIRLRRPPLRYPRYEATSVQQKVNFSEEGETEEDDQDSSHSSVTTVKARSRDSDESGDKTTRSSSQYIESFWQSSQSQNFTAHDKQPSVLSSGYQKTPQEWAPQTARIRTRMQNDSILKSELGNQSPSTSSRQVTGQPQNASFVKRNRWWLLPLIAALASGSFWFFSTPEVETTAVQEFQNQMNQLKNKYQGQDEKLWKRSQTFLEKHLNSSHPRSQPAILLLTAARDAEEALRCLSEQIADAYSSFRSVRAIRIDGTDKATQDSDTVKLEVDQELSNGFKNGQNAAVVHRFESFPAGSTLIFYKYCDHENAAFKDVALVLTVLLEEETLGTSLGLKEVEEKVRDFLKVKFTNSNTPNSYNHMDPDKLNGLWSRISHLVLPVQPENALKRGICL
Sequence of Dickkopf-related protein 1 (Homo sapiens) (O94907 whole entry, looked up): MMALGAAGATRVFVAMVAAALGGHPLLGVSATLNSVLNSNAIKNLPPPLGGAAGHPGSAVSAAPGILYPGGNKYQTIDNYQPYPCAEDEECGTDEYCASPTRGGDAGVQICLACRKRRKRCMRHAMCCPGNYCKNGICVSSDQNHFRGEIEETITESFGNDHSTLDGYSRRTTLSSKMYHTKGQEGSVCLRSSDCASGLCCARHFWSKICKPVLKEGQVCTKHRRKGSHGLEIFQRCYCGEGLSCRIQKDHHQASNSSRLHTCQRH
Sequence of Follistatin-related protein 3 (Homo sapiens) (O95633 whole entry, looked up): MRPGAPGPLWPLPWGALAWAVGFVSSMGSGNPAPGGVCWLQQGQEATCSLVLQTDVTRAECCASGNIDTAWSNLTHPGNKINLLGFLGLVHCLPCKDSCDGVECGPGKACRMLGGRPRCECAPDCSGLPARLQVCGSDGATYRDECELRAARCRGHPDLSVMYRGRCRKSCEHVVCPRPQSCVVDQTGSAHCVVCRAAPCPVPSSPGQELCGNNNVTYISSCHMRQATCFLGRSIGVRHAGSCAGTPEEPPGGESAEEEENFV
Sequence of Alpha-bungarotoxin (Bungarus multicinctus) (P60615 whole entry, looked up): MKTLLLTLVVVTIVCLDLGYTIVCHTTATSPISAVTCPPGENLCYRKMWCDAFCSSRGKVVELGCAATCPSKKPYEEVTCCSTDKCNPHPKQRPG

For the compound `CC[C@@H]1C=C(C(=O)O)[C@H](c2ccc(C(C)C)cc2)N1S(=O)(=O)c1ccc(C)cc1`, the composite z-score in [1] turned out to be 1.25; in [2], 1.1; in assay [3], 0.86; in assay [5], 1.08; in assay [6] it was 1.15; in assay [7], 0.001. Also, the composite z-score in [8] is 1.18; in [9], -0.172; in assay [10], 0.769; in assay [11], 1.27; in assay [13], 0.615; in assay [14], 2.38. For the same compound, the composite z-score in assay [15] was 0.692; in [16] it was 0.019; in assay [17], 0.519; in assay [18], -0.443; in [19], 2.19; in [20], 2.12. Also, the z-score in assay [4] was -0.0593 (inactive); in assay [12] it was -0.868.
As for `COc1ccc([Si](C)(C)[C@H]2[C@H](CCO)O[C@@]3(C(=O)N(Cc4ccccc4)c4ccc(N5C(=O)COc6ccccc65)cc43)[C@@H]2C)cc1`, the composite z-score in assay [1] was 1.12; in assay [2], 0.0649; in [3], 0.521; in assay [5], 0.305; in assay [6], -0.965; in assay [7], -0.5. The composite z-score is -0.207 in assay [8]; -0.214 in assay [9]; 0.241 in assay [10]; -1.13 in assay [11]; 0.206 in assay [13]; 1.44 in [14]. In addition, the composite z-score in assay [15] was 1.12; in assay [16] it was -0.136; in assay [17], 0.108; in assay [18], -0.487; in assay [19] it was 0.216; in assay [20] it was 0.662. Moreover, the z-score was -1.56 (inactive) in [4] and -4.64 in assay [12].
Regarding `NC(=O)NCC#Cc1ccc2c(c1)[C@]1(C(=O)N2)[C@H](c2ccccc2OCCO)N2[C@H](c3ccccc3)[C@H](c3ccccc3)OC(=O)[C@H]2[C@@H]1C(=O)N1CCCCCCC1`, the composite z-score in assay [1] stood at 1.68; in assay [2] it was 2.88; in assay [3], 1.73; in [5], 0.91; in assay [6] it was 1.35; in [7], 1.42. In addition, the composite z-score in assay [8] came to 1.6; in [9], 1.26; in [10], 1.88; in assay [11], 1.43; in [13], 1.34; in [14], 2.9. Further, the composite z-score is 1.55 in assay [15]; 1.18 in assay [16]; 0.728 in [17]; 3.1 in assay [18]; 4.58 in [19]; 3.37 in assay [20]. Besides, the z-score in [4] was -0.308 (inactive); in assay [12], -0.968.
As for `O=C1OCCC/C=C\[C@H]2OC34C=CCN(CCN5CCOCC5)C(=O)[C@H]3N(CCO)C(=O)[C@@H]4C12` (stereo not given in full), the composite z-score in assay [1] was 1.66; in assay [2], -0.214; in assay [3] it was 0.0583; in assay [5], -0.506; in [6], -0.707; in assay [7], -0.676. For the same compound, the composite z-score was -1.14 in [8]; -0.507 in assay [9]; -0.68 in [10]; -0.359 in assay [11]; -0.416 in assay [13]; -0.0877 in assay [14]. The composite z-score in assay [15] is 0.124; in [16], -0.176; in assay [17] it was -0.2; in assay [18], 0; in [19], -0.0137; in [20], -0.938. Also, the z-score was -1.15 (inactive) in [4] and 0.0112 in assay [12].
As for `Cc1ccc(S[C@]2(C(=O)NCC(F)(F)F)CC(=O)N(C3Cc4ccccc4C3)[C@@H]2c2ccc(CO)cc2I)cc1`, the composite z-score was 1.08 in assay [1]; 0.599 in assay [2]; 1.19 in [3]; -1.02 in [5]; -1.3 in [6]; -1.51 in assay [7]. Besides, the composite z-score in [8] was -1; in assay [9], -2.11; in assay [10] it was 0.554; in assay [11], -0.263; in [13], -1.56; in [14], -0.0026. In addition, the composite z-score in assay [15] was 0.994; in assay [16], -0.184; in [17], -0.197; in [18], 2.14; in assay [19], 0.265; in assay [20], 0.918. Moreover, the results for the z-score in assay [4] and in [12] were -0.426 (inactive) and -1.55, respectively.
As for `COc1ccc([Si](C)(C)[C@H]2[C@H](CC(=O)N3CCC[C@H]3CO)O[C@@]3(C(=O)N(Cc4cccc(N5CCC5=O)c4)c4ccccc43)[C@@H]2C)cc1`, the composite z-score in [1] is 1.11; in [2], -0.0732; in assay [3], -0.222; in assay [5] it was 1.4; in [6] it was 1.27; in assay [7], 0.993. The composite z-score in assay [8] is 1.45; in [9] it was 0.672; in assay [10] it was 0.728; in assay [11], 1.41; in assay [13], 0.992; in assay [14], -0.105. Moreover, the composite z-score was -0.363 in [15]; -0.0203 in assay [16]; 0.265 in assay [17]; 0.572 in assay [18]; 0.901 in [19]; 0.872 in assay [20]. Besides, the z-score was 0.566 (inactive) in [4] and -2.36 in [12].
Regarding `O=C1O[C@@H](c2ccccc2)[C@@H](c2ccccc2)N2[C@@H](c3ccc(O)cc3)[C@]3(C(=O)Nc4ccccc43)[C@@H](C(=O)N3CCCCCCC3)[C@H]12`, the composite z-score in [1] was determined as 2.02; in [2], 2.5; in assay [3], 1.53; in assay [5], 1.03; in assay [6], 1.32; in assay [7] it was 1.27. The composite z-score in assay [8] was found to be 1.58; in [9], 1.56; in assay [10], 1.98; in assay [11], 1.47; in assay [13], 0.695; in assay [14] it was 2.86. Further, the composite z-score is 1.61 in [15]; 1.37 in assay [16]; 2.07 in [17]; -0.531 in assay [18]; 4.6 in [19]; 3.12 in assay [20]. Also, the z-score is -1.29 (inactive) in [4] and -1.93 in [12].
For the compound `C[N+](C)(C)CCCCNC(=O)[C@H]1C[C@H]2C(=O)N3CCC[C@H]3C(=O)N2[C@H]1c1ccc(O)cc1`, the composite z-score is 1.48 in [1]; 0.0607 in assay [2]; -0.152 in assay [3]; 1.39 in assay [5]; 0.521 in assay [6]; 0.967 in [7]. In addition, the composite z-score in assay [8] is 1.49; in [9], 1.82; in [10], -0.443; in assay [11] it was 0.257; in assay [13] it was 1.28; in assay [14], -0.546. Further, the composite z-score is -0.368 in assay [15]; -0.0236 in assay [16]; -0.0146 in assay [17]; -0.0662 in assay [18]; 2.01 in assay [19]; 1.57 in assay [20]. Moreover, the results for the z-score in assay [4] and in assay [12] were 0.0339 (inactive) and -1.25, respectively.
